Target: T1, Ephrin type-B receptor 4 (Homo sapiens) (UniProt P54760)
T1 sequence (whole entry): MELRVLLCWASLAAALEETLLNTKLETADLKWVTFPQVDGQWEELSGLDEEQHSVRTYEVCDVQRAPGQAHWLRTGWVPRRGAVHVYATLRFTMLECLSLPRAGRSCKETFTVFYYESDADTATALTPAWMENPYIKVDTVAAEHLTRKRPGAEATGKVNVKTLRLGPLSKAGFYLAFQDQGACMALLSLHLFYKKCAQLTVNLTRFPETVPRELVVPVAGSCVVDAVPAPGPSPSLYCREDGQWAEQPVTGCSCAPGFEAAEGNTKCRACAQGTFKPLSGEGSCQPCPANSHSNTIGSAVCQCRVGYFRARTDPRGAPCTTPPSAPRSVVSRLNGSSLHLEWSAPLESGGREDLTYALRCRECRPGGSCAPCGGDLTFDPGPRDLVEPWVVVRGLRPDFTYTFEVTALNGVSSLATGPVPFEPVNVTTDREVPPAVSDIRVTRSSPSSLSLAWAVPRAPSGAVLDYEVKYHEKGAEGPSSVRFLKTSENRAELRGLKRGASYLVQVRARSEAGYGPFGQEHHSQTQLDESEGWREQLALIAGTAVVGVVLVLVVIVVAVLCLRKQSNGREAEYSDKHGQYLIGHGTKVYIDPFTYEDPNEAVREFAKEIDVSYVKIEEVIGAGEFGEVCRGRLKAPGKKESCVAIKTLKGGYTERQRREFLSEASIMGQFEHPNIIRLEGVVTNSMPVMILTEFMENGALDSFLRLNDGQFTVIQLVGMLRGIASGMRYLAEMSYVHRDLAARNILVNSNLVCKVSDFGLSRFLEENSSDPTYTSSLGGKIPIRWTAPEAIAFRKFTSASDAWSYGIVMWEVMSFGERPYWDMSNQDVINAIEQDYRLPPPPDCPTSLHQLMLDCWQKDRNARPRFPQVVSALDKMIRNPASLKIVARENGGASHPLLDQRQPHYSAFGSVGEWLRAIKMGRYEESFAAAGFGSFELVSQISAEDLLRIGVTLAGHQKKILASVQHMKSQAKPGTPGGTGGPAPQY
Conditions: at 1 µM

SMILES	residual activity [%]
CCN(CC)CCNC(=O)c1c(C)[nH]c(/C=C2\C(=O)Nc3ccc(Cl)cc32)c1C	100
O=c1cc(N2CCOCC2)oc2c1ccc1ccccc12	101
CSc1nc(-c2ccc(F)cc2)c(-c2ccnc(NC(C)c3ccccc3)c2)[nH]1 (centres undefined)	99
CC(C)[C@H](CO)Nc1nc(Nc2cc(N)cc(Cl)c2)c2ncn(C(C)C)c2n1	57
COc1ccc(COc2ccc(Cc3cnc(N)nc3N)cc2OC)cc1	99
Nc1ncnc2c1c(-c1ccc(Oc3ccccc3)cc1)cn2C1CCCC1	99
O=C1Cc2c([nH]c3ccc(Br)cc23)-c2ccccc2N1	89
CC(C)c1nn(-c2c(Cl)cccc2Cl)c2nc(Cc3ccc(OCCO)cc3)[nH]c(=O)c12	86
COc1cc2c(cc1OC)-c1n[nH]c(Nc3cccc(F)c3)c1C2	77
COc1cc2ncnc(Nc3cccc(Cl)c3)c2cc1OC	45
O=c1cc(N2CCNCC2)oc2c(-c3ccccc3)cccc12	97
O=C1NC(=O)c2c1c1c3ccccc3[nH]c1n1cncc21	82
CCCCc1c(-c2ccc(OC)cc2)[nH]c2nccnc12	78
Cn1sc(=O)n(Cc2ccccc2)c1=O	87
Nc1n[nH]c2nc3ccccc3nc12	97
CCCC(=O)Oc1ccc2[nH]c(C(=O)c3cc4ccccc4[nH]3)cc2c1	92
CC(C)(C)n1nc(Cc2cccc3ccccc23)c2c(N)ncnc21	3
O=C1C(Cl)=C(N2C(=O)CCC2=O)C(=O)c2ccccc21	93
COc1ccc(-c2cnc3c(-c4ccsc4)cnn3c2)cc1	123
